# Test results from PubChem BioAssay.
# Activity calls are given as the source filed them.
# Columns and labels:
# [1] = test system: PRMT1 (protein arginine N-methyltransferase 1); assay: PRMT1 binders on small-molecule microarrays, primary screen, biochemical, small-molecule microarray, 635 nm fluorescence (AID 1088); conditions: small-molecule microarray binding, higher = more signal;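 note: binding of Prmt1 protein to compounds spotted on small-molecule microarray slides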
# [2] = yeast growth modulation, basal conditions, primary screen, YJM789 clinical isolate, OD600, 24 h (AID 1089);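 note: growth of clinical yeast isolate S. cerevisiae YJM 789 seeded 1000 cells per well; test concentration not given here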; conditions: S. cerevisiae YJM789 growth, higher = more signal, called active from +8 up or from −8 down
# [3] = fission yeast growth modulation, primary screen, strain 972, OD600, 24 h, no modulator (AID 1090);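 note: basal condition with compound alone and no growth modifier present; test concentration not given here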; conditions: S. pombe 972 growth, higher = more signal, called active from +8 up or from −8 down
# [4] = S. cerevisiae growth modulation with rapamycin, primary screen, strain BY4716, OD600, 96 h (AID 1091); conditions: higher = more signal, called active from +8 up or from −8 down; note: test concentration not given here
# [5] = target: Torsin-1A-interacting protein 2 (Homo sapiens) (UniProt Q8NFQ8); assay: LULL1 binders on small-molecule microarray, primary screen, cell lysate, human LULL1 lysate, 635/667 nm fluorescence (AID 1092); conditions: hLULL1 lysate binding, 635 nm fluorescence, higher = more signal;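 note: probe is lysate of COS7 cells overexpressing human LULL1; score merges per-feature 667 nm fluorescence with signal-to-noise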
# [6] = E. coli growth modulation, two-sided OD650, primary screen, E. coli filamentation project, strain DRC41, 24 h (AID 1093); conditions: OD650, 24 h, higher = more signal, called active from +8 up or from −8 down;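 note: MC1000 strain lacking acrAB efflux and sulA so SOS filamentation is blocked; test concentration not given here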
# [7] = small-molecule microarray binders of probe aLefty2, primary screen, biochemical, biotinylated probe, 635/667 nm fluorescence (AID 1094); conditions: higher = more signal;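 note: score merges spot fluorescence near 667 nm with spot signal-to-noise ratio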
# [8] = test system: Noggin (protein binding on small-molecule microarray); assay: Noggin binders on small-molecule microarray, primary screen, biochemical, 635/667 nm fluorescence (AID 1095); conditions: 635 nm fluorescence, higher = more signal;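 note: score merges 667 nm feature fluorescence with signal to noise over triplicate slides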
# [9] = target: Neurogenic locus notch homolog protein 3 (Homo sapiens) (UniProt Q9UM47); assay: NOTCH3 binders on small-molecule microarray, primary screen, biochemical, 635/667 nm fluorescence (AID 1096); conditions: NOTCH3 binding, 635 nm fluorescence, higher = more signal
# [10] = small-molecule microarray binders of probe aEGFR, primary screen, biochemical, biotinylated probe, 635/667 nm fluorescence (AID 1097); conditions: higher = more signal;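 note: probe is a biotinylated anti-EGFR antibody binding compounds printed on slides; score combines fluorescence near 667 nm and signal to noise of each spot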
# [11] = test system: Plasmodium falciparum Sir2 (PF13_0152, Sir2A); assay: pfSir2 binders on small-molecule microarrays, primary screen, biochemical, small-molecule microarray, 635 nm fluorescence (AID 1098); conditions: small-molecule microarray binding, fluorescence 635 nm; higher = more signal;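 note: score merges spot fluorescence intensity with its signal-to-noise ratio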
# [12] = small-molecule microarray binders of probe aDKK1, primary screen, biochemical, biotinylated probe, 635/667 nm fluorescence (AID 1099); conditions: higher = more signal;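 note: score merges 667nm spot fluorescence with signal to noise across triplicate slides; reference of the scale not given here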
# [13] = small-molecule microarray binders of probe aCHRDL2, primary screen, biochemical, biotinylated probe, 635/667 nm fluorescence (AID 1100); conditions: higher = more signal
# [14] = splicing luciferase reporter signal modulators, primary screen, spliceosome inhibition project, cell-based, HEK293, splice +/- reporter (AID 1101); conditions: luminescence, 24 h, higher = more signal, called active from +8 up or from −8 down;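 note: HEK293 cells carrying a splicing-competent luciferase reporter gene; test concentration not given here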
# [15] = target: Fibroblast growth factor 10 (Homo sapiens) (UniProt O15520); assay: FGF10 binders on small-molecule microarrays, primary screen, biochemical, small-molecule microarray, 635 nm fluorescence (AID 1102); conditions: FGF10 binding, fluorescence 635 nm, higher = more signal
# [16] = test system: glycogen synthase kinase-3 (GSK3A per assay name; protocol says GSK3B); assay: GSK3 binders on small-molecule microarrays, primary screen, biochemical, small-molecule microarray, 635 nm fluorescence, GSK3A (AID 1103); conditions: small-molecule microarray binding, fluorescence 635 nm; higher = more signal; note: the record names both GSK3A and GSK3B
# [17] = target: Epidermal growth factor receptor (Homo sapiens) (UniProt P00533); assay: EGFR binders on small-molecule microarrays, primary screen, biochemical, small-molecule microarray, 635 nm fluorescence (AID 1104); conditions: EGFR binding, higher = more signal;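 note: score merges 667 nm emission intensity with spot signal to noise over triplicate slides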
# [18] = target: Follistatin-related protein 3 (Homo sapiens) (UniProt O95633); assay: FSTL3 binders on small-molecule microarrays, primary screen, biochemical, small-molecule microarray, 635 nm fluorescence (AID 1105); conditions: FSTL3 binding, higher = more signal;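 note: score merges emission near 667 nm and signal to noise per printed spot across three slides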
# [19] = target: Dickkopf-related protein 1 (Homo sapiens) (UniProt O94907); assay: DKK1 binders on small-molecule microarrays, primary screen, biochemical, small-molecule microarray, 635 nm fluorescence scan (AID 1106); conditions: DKK1 binding, higher = more signal;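 note: score merges emission near 667 nm with signal to noise over three replicate slides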
# [20] = test system: Inhibin beta A chain (activin A); assay: INHBA (activin A) binders on microarrays, primary screen, biochemical, small-molecule microarray, 635 nm fluorescence scan (AID 1107); conditions: small-molecule microarray binding, higher = more signal;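 note: mouse activin A protein probed at 4.33 µg/mL on printed slides; score merges bound-protein fluorescence near 667 nm with spot signal-to-noise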
# Chain of Epidermal growth factor receptor (Homo sapiens) (P00533 whole entry, looked up): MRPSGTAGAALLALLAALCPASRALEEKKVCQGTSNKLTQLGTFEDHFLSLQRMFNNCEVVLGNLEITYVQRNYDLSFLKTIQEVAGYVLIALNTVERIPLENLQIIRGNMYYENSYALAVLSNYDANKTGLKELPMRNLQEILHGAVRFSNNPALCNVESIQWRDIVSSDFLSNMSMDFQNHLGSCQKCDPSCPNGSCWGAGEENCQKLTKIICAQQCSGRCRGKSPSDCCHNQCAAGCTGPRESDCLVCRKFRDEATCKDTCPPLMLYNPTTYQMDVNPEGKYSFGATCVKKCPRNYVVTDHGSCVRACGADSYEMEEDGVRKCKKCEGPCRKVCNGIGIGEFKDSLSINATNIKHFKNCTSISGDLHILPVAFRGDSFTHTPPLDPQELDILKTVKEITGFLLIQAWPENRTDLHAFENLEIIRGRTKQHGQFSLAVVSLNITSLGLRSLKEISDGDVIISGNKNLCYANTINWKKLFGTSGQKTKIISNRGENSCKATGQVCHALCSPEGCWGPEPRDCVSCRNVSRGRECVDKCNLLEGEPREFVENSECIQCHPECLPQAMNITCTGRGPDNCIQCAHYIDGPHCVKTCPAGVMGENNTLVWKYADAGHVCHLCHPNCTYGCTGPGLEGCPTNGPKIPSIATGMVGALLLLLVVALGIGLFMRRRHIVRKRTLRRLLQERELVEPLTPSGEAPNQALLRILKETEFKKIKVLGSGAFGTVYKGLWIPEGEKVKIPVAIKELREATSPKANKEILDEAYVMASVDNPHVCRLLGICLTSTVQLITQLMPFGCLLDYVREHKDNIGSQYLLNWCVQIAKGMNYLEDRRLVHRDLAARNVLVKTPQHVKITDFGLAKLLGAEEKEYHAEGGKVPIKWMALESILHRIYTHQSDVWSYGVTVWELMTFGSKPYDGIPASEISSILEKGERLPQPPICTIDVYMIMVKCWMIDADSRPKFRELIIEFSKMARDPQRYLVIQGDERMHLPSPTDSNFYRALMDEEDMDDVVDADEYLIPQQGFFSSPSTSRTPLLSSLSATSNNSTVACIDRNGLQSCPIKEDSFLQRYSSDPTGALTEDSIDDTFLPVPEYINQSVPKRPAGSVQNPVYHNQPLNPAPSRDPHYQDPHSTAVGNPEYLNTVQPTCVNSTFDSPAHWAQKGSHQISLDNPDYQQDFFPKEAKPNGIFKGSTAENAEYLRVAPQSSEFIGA
# Chain of Neurogenic locus notch homolog protein 3 (Homo sapiens) (Q9UM47 whole entry, looked up): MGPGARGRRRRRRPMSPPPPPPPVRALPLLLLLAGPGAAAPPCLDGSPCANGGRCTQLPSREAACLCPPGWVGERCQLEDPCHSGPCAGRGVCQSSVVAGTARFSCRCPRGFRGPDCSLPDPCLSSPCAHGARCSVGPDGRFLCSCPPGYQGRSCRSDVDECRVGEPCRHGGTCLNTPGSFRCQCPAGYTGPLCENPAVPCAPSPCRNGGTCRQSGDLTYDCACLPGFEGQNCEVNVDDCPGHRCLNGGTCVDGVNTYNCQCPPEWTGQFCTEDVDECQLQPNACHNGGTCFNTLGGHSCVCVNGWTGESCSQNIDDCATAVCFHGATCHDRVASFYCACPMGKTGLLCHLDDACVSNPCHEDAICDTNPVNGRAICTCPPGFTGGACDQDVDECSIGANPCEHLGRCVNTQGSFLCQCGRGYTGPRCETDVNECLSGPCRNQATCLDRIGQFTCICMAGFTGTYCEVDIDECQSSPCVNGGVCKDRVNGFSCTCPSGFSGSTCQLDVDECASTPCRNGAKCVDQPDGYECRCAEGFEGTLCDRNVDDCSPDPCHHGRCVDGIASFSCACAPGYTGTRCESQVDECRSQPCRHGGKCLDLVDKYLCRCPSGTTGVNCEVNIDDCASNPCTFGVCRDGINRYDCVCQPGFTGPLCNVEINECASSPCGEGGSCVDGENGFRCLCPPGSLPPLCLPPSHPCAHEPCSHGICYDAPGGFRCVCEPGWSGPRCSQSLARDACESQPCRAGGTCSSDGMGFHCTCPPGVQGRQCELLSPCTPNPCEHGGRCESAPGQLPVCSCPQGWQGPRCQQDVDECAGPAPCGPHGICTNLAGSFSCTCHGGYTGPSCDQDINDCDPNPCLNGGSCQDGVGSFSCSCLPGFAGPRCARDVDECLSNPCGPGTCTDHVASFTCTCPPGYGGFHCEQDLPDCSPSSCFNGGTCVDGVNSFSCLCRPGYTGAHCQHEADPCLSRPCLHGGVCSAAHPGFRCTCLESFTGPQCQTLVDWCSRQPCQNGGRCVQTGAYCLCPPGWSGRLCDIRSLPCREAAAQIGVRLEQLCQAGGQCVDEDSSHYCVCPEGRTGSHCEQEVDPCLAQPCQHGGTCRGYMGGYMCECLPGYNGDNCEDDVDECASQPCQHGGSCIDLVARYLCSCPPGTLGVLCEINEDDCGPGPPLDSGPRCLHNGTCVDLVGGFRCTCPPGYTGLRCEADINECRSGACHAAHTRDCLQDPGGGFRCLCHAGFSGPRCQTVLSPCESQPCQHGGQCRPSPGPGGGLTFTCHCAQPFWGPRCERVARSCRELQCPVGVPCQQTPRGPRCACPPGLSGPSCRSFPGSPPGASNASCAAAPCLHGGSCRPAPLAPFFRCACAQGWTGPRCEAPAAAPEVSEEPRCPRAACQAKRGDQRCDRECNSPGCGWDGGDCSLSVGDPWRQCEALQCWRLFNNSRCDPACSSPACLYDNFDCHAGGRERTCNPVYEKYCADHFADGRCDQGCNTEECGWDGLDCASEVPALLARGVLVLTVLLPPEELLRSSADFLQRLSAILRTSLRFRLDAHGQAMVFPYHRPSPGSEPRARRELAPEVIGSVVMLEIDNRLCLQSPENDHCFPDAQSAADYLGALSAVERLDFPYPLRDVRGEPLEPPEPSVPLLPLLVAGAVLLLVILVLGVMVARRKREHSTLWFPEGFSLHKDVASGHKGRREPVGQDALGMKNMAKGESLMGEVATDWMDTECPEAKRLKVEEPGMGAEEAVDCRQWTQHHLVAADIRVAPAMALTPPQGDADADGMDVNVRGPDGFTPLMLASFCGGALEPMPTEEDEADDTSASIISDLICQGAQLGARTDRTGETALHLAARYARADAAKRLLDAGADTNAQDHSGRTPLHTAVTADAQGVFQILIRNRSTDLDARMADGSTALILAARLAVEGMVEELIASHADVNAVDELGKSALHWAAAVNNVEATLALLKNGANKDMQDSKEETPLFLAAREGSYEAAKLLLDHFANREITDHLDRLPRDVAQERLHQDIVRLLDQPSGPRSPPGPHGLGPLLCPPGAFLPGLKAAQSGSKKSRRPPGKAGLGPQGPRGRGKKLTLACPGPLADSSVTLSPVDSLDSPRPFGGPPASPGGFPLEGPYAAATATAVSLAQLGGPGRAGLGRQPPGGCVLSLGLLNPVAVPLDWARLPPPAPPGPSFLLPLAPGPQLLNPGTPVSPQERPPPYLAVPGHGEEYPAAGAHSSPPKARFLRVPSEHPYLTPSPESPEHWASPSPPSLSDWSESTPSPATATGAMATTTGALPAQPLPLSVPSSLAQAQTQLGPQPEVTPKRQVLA
# Chain of Follistatin-related protein 3 (Homo sapiens) (O95633 whole entry, looked up): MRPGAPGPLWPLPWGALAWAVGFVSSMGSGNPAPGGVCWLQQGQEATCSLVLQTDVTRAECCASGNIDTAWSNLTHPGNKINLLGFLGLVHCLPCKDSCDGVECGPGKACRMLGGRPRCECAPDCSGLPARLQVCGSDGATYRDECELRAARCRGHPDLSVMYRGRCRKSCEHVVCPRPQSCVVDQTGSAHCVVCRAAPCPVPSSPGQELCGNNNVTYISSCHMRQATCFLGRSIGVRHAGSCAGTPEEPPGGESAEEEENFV
# Chain of Fibroblast growth factor 10 (Homo sapiens) (O15520 whole entry, looked up): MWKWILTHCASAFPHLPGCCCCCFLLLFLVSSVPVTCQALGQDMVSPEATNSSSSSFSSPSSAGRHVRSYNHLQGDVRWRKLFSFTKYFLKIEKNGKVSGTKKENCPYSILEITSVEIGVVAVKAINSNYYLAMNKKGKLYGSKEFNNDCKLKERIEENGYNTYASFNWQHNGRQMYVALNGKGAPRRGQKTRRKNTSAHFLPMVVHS
# Chain of Torsin-1A-interacting protein 2 (Homo sapiens) (Q8NFQ8 whole entry, looked up): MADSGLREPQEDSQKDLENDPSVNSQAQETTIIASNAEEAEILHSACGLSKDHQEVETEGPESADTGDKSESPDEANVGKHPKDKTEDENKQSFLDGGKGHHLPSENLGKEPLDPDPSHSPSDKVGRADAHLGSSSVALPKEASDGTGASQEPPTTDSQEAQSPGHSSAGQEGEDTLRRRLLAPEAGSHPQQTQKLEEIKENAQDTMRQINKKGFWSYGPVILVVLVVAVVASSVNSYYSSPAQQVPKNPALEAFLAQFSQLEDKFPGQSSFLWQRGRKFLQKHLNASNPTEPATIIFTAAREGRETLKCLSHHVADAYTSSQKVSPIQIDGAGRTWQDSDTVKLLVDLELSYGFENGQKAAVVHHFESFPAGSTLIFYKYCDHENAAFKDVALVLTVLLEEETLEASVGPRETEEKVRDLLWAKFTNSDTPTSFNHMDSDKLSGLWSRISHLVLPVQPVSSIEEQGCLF
# Chain of Dickkopf-related protein 1 (Homo sapiens) (O94907 whole entry, looked up): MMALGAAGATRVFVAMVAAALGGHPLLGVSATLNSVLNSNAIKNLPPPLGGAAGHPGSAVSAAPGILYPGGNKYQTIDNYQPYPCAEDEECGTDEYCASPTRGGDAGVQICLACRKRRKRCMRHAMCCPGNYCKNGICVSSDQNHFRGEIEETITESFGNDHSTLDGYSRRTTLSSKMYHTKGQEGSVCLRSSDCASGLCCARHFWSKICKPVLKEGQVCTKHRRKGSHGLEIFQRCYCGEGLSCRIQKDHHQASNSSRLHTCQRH
SMILES,composite z-score [1],z-score [2],z-score [3],z-score [4],composite z-score [5],z-score [6],composite z-score [7],composite z-score [8],composite z-score [9],composite z-score [10],composite z-score [11],composite z-score [12],composite z-score [13],z-score [14],composite z-score [15],composite z-score [16],composite z-score [17],composite z-score [18],composite z-score [19],composite z-score [20]
COC(=O)C(CC#Cc1ccc2c(c1)[C@]1(C(=O)N2)[C@H](C(=O)N2CCCCCCC2)[C@H]2C(=O)O[C@H](c3ccccc3)[C@H](c3ccccc3)N2[C@@H]1c1ccccc1OCCO)C(=O)OC,1.54,0.293 (inactive),-0.97 (inactive),0.172 (inactive),5.3,-0.823 (inactive),1.89,2.44,1.02,1.46,2.14,3.1,1.75,0.13 (inactive),1.47,1.47,1.96,1.73,2.58,1.79
CN(C)CCCCCCNC(=O)[C@@H]1C[C@@H]2C(=O)NCC(=O)N2[C@@H]1c1cccc(OCCO)c1,1.53,0.116 (inactive),-0.192 (inactive),0.191 (inactive),3.07,0.121 (inactive),0.164,1.17,1.03,0.0225,1.39,0.156,-0.0688,0.0236 (inactive),1.34,1.36,0.654,1.48,1.28,0.433
NC(=O)NCC#Cc1ccc2c(c1)[C@]1(C(=O)N2)[C@H](C(=O)NC[C@H](O)c2ccccc2)[C@H]2C(=O)O[C@H](c3ccccc3)[C@H](c3ccccc3)N2[C@@H]1c1ccccc1OCCO,1.53,1.41 (inactive),-0.133 (inactive),2.44 (inactive),2.35,2.02 (inactive),-0.186,0.307,0.927,-0.167,1.3,-0.0611,0.729,-0.416 (inactive),0.588,-0.425,0.143,-0.0845,-1.04,0.286
COC(=O)[C@@]1(Cc2ccc(OC)cc2)[C@H]2c3cc(C(=O)N(C)C)n(CCSCCO)c3C[C@H]2CN1C(=O)c1ccccc1,0.359,-0.526 (inactive),0.271 (inactive),-0.251 (inactive),3.53,-0.209 (inactive),0.162,0.281,1.13,0.31,0.403,1.14,1.16,-2.69 (inactive),0.448,0.528,-0.263,0.413,-0.796,0.737
C=C[C@@H](C)[C@@H](OC(=O)Nc1ccc(OC)cc1)c1ccc(O)c2ccccc12,0.906,-24.7 (active),-20.9 (active),-3.73 (inactive),1.15,1.02 (inactive),-0.17,1.15,0.514,-0.116,1.13,-0.241,-0.576,-0.0898 (inactive),0.856,0.357,0.762,0.723,0.475,1.24
CCCCC(=O)N(Cc1ccccc1F)[C@@H]1CC(C(=O)NCCO)=C[C@H](Oc2c(I)cc(CO)cc2OC)[C@H]1O,1.54,0.41 (inactive),-1.91 (inactive),-1.02 (inactive),1.83,0.772 (inactive),-0.0718,2.04,1.04,0.0209,1.09,-0.22,-0.327,-0.0457 (inactive),1.46,1.34,0.91,1.13,1.96,0.535
O=C1C2C=CC(C(O)c3ccc(-c4ccccc4)s3)N(Nc3ccccc3F)C2C(=O)N1c1ccccc1 (stereo not given),1.33,0.264 (inactive),0.167 (inactive),1.58 (inactive),2.85,-1.82 (inactive),0.207,-0.243,1.02,0.232,0.913,1.22,1.27,0.25 (inactive),0.772,0.806,0.247,0.817,0.0154,0.948
C=C(COC)/C(=C/C[C@H](OC(C)=O)c1ccccc1OCCO)c1cnc2ccccc2c1,0.826,-0.837 (inactive),0.14 (inactive),1.29 (inactive),1.76,0.223 (inactive),-0.171,0.556,0.76,0.436,0.279,-0.0732,-0.0887,0.11 (inactive),1.16,0.521,0.486,1.41,0.743,1.85
C=CCCN(CC#C[C@H]1Oc2ccccc2S(=O)(=O)N2CCC[C@@H]12)S(=O)(=O)c1ccc(C)cc1,0.514,1.15 (inactive),-1.7 (inactive),0.965 (inactive),0.974,-1.59 (inactive),-0.139,0.264,0.18,-0.145,0.327,-0.342,-0.289,3.09 (inactive),0.371,0.0464,0.185,0.485,0.435,1.45
C=CCOC(=O)[C@@H]1[C@H]2C(=O)O[C@H](c3ccccc3)[C@H](c3ccccc3)N2[C@H](c2ccc(OCCOC(=O)[C@H]3C[C@H]4C(=O)N[C@@H](CC(C)C)C(=O)N4[C@H]3c3cccc(OCCO)c3)cc2)[C@@]12C(=O)Nc1ccc(I)cc12,1.53,0.705 (inactive),0.492 (inactive),2.65 (inactive),2.66,0.147 (inactive),-0.0849,1.58,1.06,-0.0769,1.41,0.169,-0.135,-0.835 (inactive),1.23,1.32,0.694,1.25,0.836,0.255
